Several values for one entry are separate records, joined by “and”; a condition that tells them apart may be missing. Equal entries are not always repeated. Activity calls are given as the source filed them. How the source made its calls: active means hit-call score of the fitted dose curve at least 0.9, where 1 is the maximum; inactive means score below 0.9.
Test: CCTE_Shafer_MEA_acute_synchrony_index: CCTE's Neural Acute Assay for Synchrony, Shafer Lab (AID 2284027);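 further: fitted for loss of signal so actives lower synchrony relative to DMSO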
Protocol: CCTE_Shafer_MEA_acute assay is conducted using Axion Biosystems 48 well microelectrode array (MEA) plates and Maestro recording system. Each well of the MEA plate contains a grid of 16 microelectrodes embedded in the culture surface. Electrically active cells, such as neurons, can be cultured over the electrodes, and electrical activity in these cells can be recorded extracellularly. The spontaneous firing of neurons is captured from each electrode on a microsecond timescale providing both temporally and spatially precise data. […] The CCTE_Shafer_MEA_acute assay uses primary cultures of rat cortical neurons. As these cultures mature over time, neural networks develop functional activity and form cohesive networks in which electrical activity can be highly coordinated. Baseline 40-minute recordings are made on days post-plating 13 or 15, followed by a secondary 40-minute recording after chemical exposure.CCTE_Shafer_MEA_acute_synchrony_index is a component of the CCTE_Shafer_MEA_acute assay. It measures the synchrony of the neural network as a unitless measure between 0 (low synchrony) to 1 (high synchrony) during a recording in a microelectrode array (MEA) using Axion Biosystems Maestro 768 channel amplifier with the AxIS adaptive spike detector. The recordings before and after chemical treatment are used to calculate a percent change in the synchrony index in each well.Data from the assay component CCTE_Shafer_MEA_acute_synchrony_index was analyzed into 1 assay endpoint. This assay endpoint, CCTE_Shafer_MEA_acute_synchrony_index, was analyzed in the negative analysis fitting direction relative to DMSO as the negative control and baseline of activity. Using a type of functional reporter, gain or loss-of-signal activity can be used to understand electrical activity.
Spontaneous activity in the cortical cultures was recorded using an Axion Biosystems Maestro 768 channel amplifier and Axion Integrated Studios (AxIS) v1.8 (or later) software. The amplifier recorded from all channels simultaneously (gain = 1200 x; sampling rate = 12.5 kHz/channel): raw signals were filtered with a Butterworth band-pass filter (300-5000 Hz), which filters out slower local field potentials leaving only fast potentials, i.e., "spikes", arising from extracellular currents associated with action potentials (Pine 2006; Wheeler and Nam 2011). On-line spike detection of filtered signals was conducted with the AxIS adaptive spike detector, using a threshold of 8x the root mean squared (rms) noise on each channel. Any electrodes with rms noise levels greater than 5 uV were grounded (e.g., no data were recorded). Once grounded, an electrode was grounded for the duration of the experiment. All recordings were conducted at 37 C. Wells were deemed usable if on the day of the exposure >/= 10 electrodes were active (defined as >/= 5 spikes/min). On DIV 13 or 15, a minimum of three wells from one cortical culture preparation were treated with each compound (0.03-40 uM). Prior to recording baseline activity, each mwMEA plate was placed in the Maestro at 37 C and allowed to sit for 20 min while firing rates stabilized. Baseline activity (40 min) was recorded before the addition of each compound. An additional 40 min of spontaneous activity was recorded in the presence of each compound. Changes in network parameters relative to baseline were assessed following compound treatment.

Compound	outcome	AC50
COP(=S)(OC)Oc1nc(Cl)c(Cl)cc1Cl	inactive	–
Cc1c(F)c(F)c(COC(=O)C2C(/C=C(\Cl)C(F)(F)F)C2(C)C)c(F)c1F (stereo not drawn)	–	0.433 µM (active)
OC(c1ccc(Cl)cc1)(c1cncnc1)c1ccccc1Cl (stereo not drawn)	–	3.05 µM (active)
N#CC(CCc1ccc(Cl)cc1)(Cn1cncn1)c1ccccc1 (stereo not drawn)	inactive	–
CCOP(=S)(OCC)SCn1c(=O)oc2cc(Cl)ccc21	–	29.3 µM (active)
CON(C)C(=O)Nc1ccc(Cl)c(Cl)c1	–	6.56 µM (active)
CCNc1nc(Cl)nc(NC(C)C)n1	–	20 µM (active)
Cc1ccc(-c2c(Cl)nc(C#N)n2S(=O)(=O)N(C)C)cc1	inactive	–
CCCN(CCC)c1c([N+](=O)[O-])cc(S(N)(=O)=O)cc1[N+](=O)[O-]	–	5 µM (active)
C#CCOS(=O)OC1CCCCC1Oc1ccc(C(C)(C)C)cc1 (stereo not drawn)	–	32.5 µM (active)
COC(=O)C(C)Oc1ccc(Oc2ccc(Cl)cc2Cl)cc1 (stereo not drawn)	–	20 µM (active)
N#Cc1nn(-c2c(Cl)cc(C(F)(F)F)cc2Cl)c(N)c1S(=O)C(F)(F)F (stereo not drawn)	–	33.4 µM (active) and 23.4 µM (active)
CS/C(C)=N/OC(=O)N(C)SN(C)C(=O)O/N=C(\C)SC	–	27.8 µM (active)
CCCCNC(=O)OCC#CI	–	15.5 µM (active)
COC(=O)N(OC)c1ccccc1COc1ccn(-c2ccc(Cl)cc2)n1	–	1.73 µM (active)
CC1COC(Cn2cncn2)(c2ccc(Oc3ccc(Cl)cc3)cc2Cl)O1 (stereo not drawn)	–	11.5 µM (active)
Fc1ccc(Oc2ccnc3cc(Cl)cc(Cl)c23)cc1	inactive	–
CC(C)Oc1cc(-n2nc(C(C)(C)C)oc2=O)c(Cl)cc1Cl	inactive	–
COP(N)(=O)SC (stereo not drawn)	inactive	–
COc1ccc(C(c2ccc(OC)cc2)C(Cl)(Cl)Cl)cc1	–	27.4 µM (active)
CCCC1COC(Cn2cncn2)(c2ccc(Cl)cc2Cl)O1 (stereo not drawn)	–	17.5 µM (active)
C=CCC1=C(C)[C@@H](OC(=O)[C@@H]2[C@@H](C=C(C)C)C2(C)C)CC1=O	–	27.2 µM (active)
CC(Oc1ccc(Cl)cc1Cl)C(=O)O (stereo not drawn)	inactive	–
CNC(=O)ON=CC(C)(C)SC	inactive	–
C=CCC1=C(C)C(OC(=O)C2C(C=C(C)C)C2(C)C)CC1=O (stereo not drawn)	–	5.52 µM (active) and 2.93 µM (active)
O=C(O)c1nc(Cl)ccc1Cl	inactive	–
CO/C=C(/C(=O)OC)c1ccccc1Oc1cc(Oc2ccccc2C#N)ncn1	–	10.7 µM (active)
CC(C)(C)c1ccc(CSc2cnn(C(C)(C)C)c(=O)c2Cl)cc1	–	3.24 µM (active)

From PubChem BioAssay (EPA / NIEHS)
